# Experimental data: PubChem BioAssay AID1981 (Southern Research Specialized Biocontainment Screening …, 2009)
# Out of some 2,200 compounds screened, about 480 (22%) were called active. How the calls were made is not given here. Only a sample is shown. Entries with a potency or affinity are not part of this list.
# Test: S. Typhimurium GFP fluorescence dose response in modified counterscreen for PhoP regulon inhibitor project (AID 1981)
# Details: 4 h; series mostly up to 150 µM
row,SMILES,outcome
1,c1nc(N2CCC3(CC2)OCCO3)c2c3c(sc2n1)CCCC3,inactive
2,C=CCc1ccccc1OCC(O)CN1CCN(CCN2C(=O)c3cccc4cccc(c34)C2=O)CC1 (stereo unspecified),inactive
3,COc1ccc([N+](=O)[O-])cc1N(CC(O)Cn1nnc2ccccc21)S(=O)(=O)c1ccc(C)cc1 (stereo unspecified),inactive
4,Cc1ccc(/C(O)=C2\C(=O)C(=O)N(CC(C)O)C2c2cccc(F)c2)cc1 (stereo unspecified),inactive
5,COc1ccc(C2CC(c3ccccc3)=NN2C(=O)COC(=O)c2cccnc2)cc1 (stereo unspecified),inactive
6,CCOC(=O)/C=C1\SCC(=O)N1CC(=O)NC1CCCCC1,inactive
7,COC(=O)c1ccc2c(=O)n(CCN3CCOCC3)c(SCC(=O)C(C)(C)C)nc2c1,inactive
8,Cc1nn(-c2ccccc2)c(N2CCCC2)c1/C=N/Nc1ccc(S(N)(=O)=O)cc1[N+](=O)[O-],inactive
9,c1ccc2c(c1)ncn2CCCCOc1ccc2c(c1)CCC2,inactive
10,Cc1ncoc1C(=O)Nc1cccc(Cl)c1,inactive
11,CC1N(C)c2cc(NC(=O)c3ccco3)ccc2C1(C)C (stereo unspecified),inactive
12,CSc1cccc(NC(=O)c2ccco2)c1,inactive
13,O=C(Nc1ccc2c(c1)oc1ccccc12)N1CCOCC1,inactive
14,O=C(NCC(=O)N(c1cccnc1)C(C(=O)NCc1ccco1)c1ccccc1)c1ccco1 (stereo unspecified),inactive
15,CC(=O)c1c(C)n([O-])c2cc(F)c(F)cc2[n+]1=O,inactive
16,Cc1c(C(=O)Nc2cccc(Cl)c2)c2ccccn2c1CCc1ccncc1,inactive
17,CCOc1ccc(-c2nnc(SCc3nnc(-c4ccccc4)o3)n2-c2ccccc2F)cc1,inactive
18,CCC(CC)NC(=O)COC(=O)c1ccc(OCC(=O)Nc2ccccc2OC)c(OC)c1,inactive
19,Cc1nn(-c2ccccc2)c(C)c1C(=O)OC/C(O)=C(\C#N)c1nc2ccccc2[nH]1,inactive
20,COC(=O)c1sc2nc(CSc3nc4ccc(C)cc4[nH]3)[nH]c(=O)c2c1C,inactive
21,CCOCC(=O)Nc1ccc(F)c(F)c1,inactive
22,Nc1nc(N)nc(-c2ccccc2)n1,inactive
23,CC(C)(C)c1ccc(NC(=O)COC(=O)c2ccc([N+](=O)[O-])s2)cc1,inactive
24,O=C(NCCCc1ccccc1)Nc1cccc(Cl)c1,inactive

row,SMILES,outcome
1,O=C(Nc1cccc(Cl)c1)Nc1ccc2c(c1)OCO2,inactive
2,N/C(=N/OC(=O)c1ccccc1Cl)c1ncc([N+](=O)[O-])s1,inactive
3,CCOC(=O)Nc1ccc(C)cc1C,inactive
4,CCOC(=O)c1sc(-c2ccc(C(F)(F)F)cc2)nc1O,inactive
5,O=C(NNc1c2ccccc2nc2ccccc12)c1ccccc1O,inactive
6,CC(C)c1ccc(NC(=O)N(CCc2nc3ccccc3[nH]2)C2CCCC2)cc1,inactive
7,Cc1ccc(CNC(=O)Nc2cccs2)cc1,inactive
8,CCCc1cc(C(=O)NNC(=S)NC(C)c2ccccc2)cs1 (stereo unspecified),inactive
9,Cc1noc(C)c1CSc1nc2ccccc2nc1NS(=O)(=O)c1ccc(Cl)cc1,inactive
10,COc1ccc(C(=O)NC(=S)NCc2ccc(-c3nc4ccccc4o3)cc2)cc1OC,inactive
11,O=C(O)CC(NC(=S)NCc1ccccc1)C(=O)O (stereo unspecified),inactive
12,Cc1cc(Nc2ccc(Cl)cc2)nc(N)n1,inactive
13,O=S(=O)(c1ccc(NC(=S)Nc2ccc3c(c2)OCO3)cc1)N1CCOCC1,inactive
14,CC(C(=O)NC1CCS(=O)(=O)C1)N1C(=O)/C(=C/c2ccc(Cl)cc2)SC1=S (stereo unspecified),inactive
15,O=S1(=O)C=CC(Nc2cccc(Cl)c2)C1 (stereo unspecified),inactive
16,CC1=C(C(=O)OCC2CCCO2)C(c2cccc(C(F)(F)F)c2)C2=C(CC(c3ccco3)CC2=O)N1 (stereo unspecified),inactive
17,CN(CCNS(=O)(=O)c1ccc2c(c1)oc(=O)n2C)Cc1ccccc1,inactive
18,COc1ccc(-c2cnn3c(N)c(S(=O)(=O)C(C)(C)C)cnc23)cc1,inactive
19,C/C(=C\C(=O)c1cccnc1)Nc1ccc(O)cc1,inactive
20,O=C(N/N=C/c1ccc(Cl)cc1Cl)c1cccc(F)c1,inactive
21,O=C(N/N=C/C1C(c2ccccc2)C1(Cl)Cl)c1cccc(Cl)c1 (stereo unspecified),inactive
22,CC(=O)Nc1ccc(OC(=O)c2cccnc2)cc1,inactive
23,N/C(=N\OC(=O)Cc1ccc(Cl)cc1)c1cccnc1,inactive
24,O=C(N/N=C/C1CC=CCC1)c1ccc(Cl)cc1O (stereo unspecified),inactive

row,SMILES,outcome
1,N/C(=N\OC(=O)COc1ccc(Cl)cc1)c1cccnc1,inactive
2,N#CC(CC(=O)c1ccc(F)cc1)c1ccc2c(c1)OCO2 (stereo unspecified),inactive
3,C/C(=N\NC(=S)Nc1ccc(F)cc1)c1ccc2c(c1)OCCO2,inactive
4,C(=N\c1nc2ccccc2n1CCN1CCCCC1)/c1cccs1,inactive
5,Cc1cccc(C(=O)Nc2nnc(Cc3c[nH]c4ccccc34)s2)c1,inactive
6,CC1CN(C(=O)CCc2ccccc2)C(C)CN1C(=O)CCc1ccccc1 (stereo unspecified),inactive
7,Cc1cccc(OCCSCc2nc3ccccc3[nH]2)c1,inactive
8,Cc1ccc(Cn2cnc3ccccc32)cc1,inactive
9,Cc1ccc(-c2nnc(SCC(=O)N3CCCc4ccccc43)n2N)cc1,inactive
10,Clc1ccc(-c2cnc3n2CCC3)cc1,inactive
11,O=[N+]([O-])c1ccc(N2CCN(CCOc3nonc3-c3ccccc3)CC2)c(Cl)c1,inactive
12,Cc1occc1C(=O)n1cnc2ccccc21,inactive
13,Nc1c(-c2ccccc2Cl)cnn1-c1cccc([N+](=O)[O-])c1,inactive
14,C=C(C)C1Cc2cc3ccc(=O)oc3cc2O1 (stereo unspecified),inactive
15,CCOC(=O)C1=C(C)N(CCO)C(=O)NC1c1cccc(O)c1 (stereo unspecified),inactive
16,O=c1c2ccccc2nnn1Cc1ccccn1,inactive
17,Cc1cc(C)c(C#N)c(SCC(O)CS(=O)(=O)Cc2ccccc2)n1 (stereo unspecified),inactive
18,Cc1cc(C(=O)N/N=C/c2cc(Br)cc(Br)c2OC(=O)c2ccccc2)n[nH]1,inactive
19,C/C(=N\NC(=O)C1CC1c1ccccc1)c1cccc([N+](=O)[O-])c1 (stereo unspecified),inactive
20,Cc1cc(/C=N/NC(=O)c2cccc([N+](=O)[O-])c2)c(C)n1-c1ccc(Cl)cc1Cl,inactive
21,Cc1ccc(N=Nc2ccc(O)c(/C=N\NC(=O)c3ccc(N)cc3)c2)cc1C,inactive
22,Nc1nnc(CC(=O)N/N=C\c2cc([N+](=O)[O-])ccc2O)s1,inactive
23,Cc1ccc2cccc(Oc3ncnc4scc(-c5ccccc5)c34)c2n1,inactive
